This passage reports binding signal results from paper PMC7862700, “An all-to-all approach to the identification of sequence-specific readers for epigenetic DNA modifications on cytosine”.

What all share (experiment): DAPPL (digital affinity profiling via proximity ligation, sequencing); 10 mM Tris-HCl pH 7.5, 50 mM NaCl, 1 mM DTT, 4% glycerol, room temperature, 30 min; GST-TFs on glutathione beads, 16-mer random dsDNA library, 0.1% formaldehyde crosslink after washing; high values mean tight binding
Test [1] concerns the target T1, FEV (Homo sapiens, UniProt Q99581 1-238).
T1 sequence: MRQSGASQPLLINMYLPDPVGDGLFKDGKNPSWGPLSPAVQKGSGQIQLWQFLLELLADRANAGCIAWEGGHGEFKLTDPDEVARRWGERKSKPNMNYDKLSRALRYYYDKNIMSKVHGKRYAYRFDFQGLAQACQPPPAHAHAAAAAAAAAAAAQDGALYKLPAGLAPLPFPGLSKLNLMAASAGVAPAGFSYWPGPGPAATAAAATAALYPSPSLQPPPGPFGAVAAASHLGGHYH
The note with it: protein: recombinant; tags: N-terminal GST; dsDNA, one strand shown. In short, it runs like this:
(§1)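 After expression in yeast as GST fusions, human transcription factors were bound to glutathione beads, DNA-barcoded and mixed with a tag-only sample. The pools were incubated with 200 nmole of a 16-mer random double-stranded DNA library in Tris/NaCl/DTT/glycerol buffer (30 min, room temperature), washed and crosslinked with 0.1% formaldehyde. Proximity ligation with BsaI/T4 ligase ran for 1 h at 37 °C, before PCR amplification and sequencing on an Illumina NextSeq500. Binding signal is a hexamer's read frequency for a factor divided by its frequency for the tag-only sample.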

Test [2] deals with ETV5 (Homo sapiens, UniProt P41161 1-510). The note with it: protein: recombinant; tags: N-terminal GST; dsDNA, one strand shown. Put shortly:
as §1

Test [3] concerns the target HSF1 (Homo sapiens, UniProt Q00613 1-529). The conditions noted are these: protein: recombinant; tags: N-terminal GST; chain copies: 3; dsDNA, one strand shown. In short, it runs like this: as §1
Test [4] concerns the target T2, SPIC (Homo sapiens, UniProt Q8N5J4 1-248).
T2 sequence: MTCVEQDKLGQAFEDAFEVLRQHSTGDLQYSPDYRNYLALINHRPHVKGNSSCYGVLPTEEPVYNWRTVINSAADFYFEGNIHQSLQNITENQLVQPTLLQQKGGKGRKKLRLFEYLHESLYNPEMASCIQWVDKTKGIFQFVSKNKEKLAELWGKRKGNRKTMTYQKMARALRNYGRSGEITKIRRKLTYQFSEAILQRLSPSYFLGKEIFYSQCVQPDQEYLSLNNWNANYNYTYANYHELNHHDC
The note with it: protein: recombinant; tags: N-terminal GST; dsDNA, one strand shown. In short, it runs like this: as §1

The target in test [5] is ELF4 (Homo sapiens, UniProt Q99607 1-663). The note with it: protein: recombinant; tags: N-terminal GST; dsDNA, one strand shown. Put shortly: as §1
ELF4, sequence (Q99607 whole entry): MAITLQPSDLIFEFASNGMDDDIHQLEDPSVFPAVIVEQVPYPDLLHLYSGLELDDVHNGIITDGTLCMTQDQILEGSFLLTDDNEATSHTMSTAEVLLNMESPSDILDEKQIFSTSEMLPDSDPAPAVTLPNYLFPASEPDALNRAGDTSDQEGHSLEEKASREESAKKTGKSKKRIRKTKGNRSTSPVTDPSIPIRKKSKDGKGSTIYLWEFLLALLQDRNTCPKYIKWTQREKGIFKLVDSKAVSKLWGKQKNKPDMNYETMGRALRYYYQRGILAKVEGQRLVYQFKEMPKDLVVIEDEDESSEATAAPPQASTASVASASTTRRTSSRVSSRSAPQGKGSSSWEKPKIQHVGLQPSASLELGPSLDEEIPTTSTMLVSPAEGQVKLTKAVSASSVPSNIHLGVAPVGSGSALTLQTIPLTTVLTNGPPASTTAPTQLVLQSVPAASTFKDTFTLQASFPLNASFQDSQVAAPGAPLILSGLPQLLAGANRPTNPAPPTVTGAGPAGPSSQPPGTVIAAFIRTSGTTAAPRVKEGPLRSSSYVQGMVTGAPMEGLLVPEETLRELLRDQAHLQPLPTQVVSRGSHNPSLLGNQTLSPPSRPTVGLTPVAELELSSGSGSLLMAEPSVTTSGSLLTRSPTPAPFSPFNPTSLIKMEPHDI
Test [6] addresses T3, ELK4 (Homo sapiens, UniProt P28324-2 1-405).
T3 sequence: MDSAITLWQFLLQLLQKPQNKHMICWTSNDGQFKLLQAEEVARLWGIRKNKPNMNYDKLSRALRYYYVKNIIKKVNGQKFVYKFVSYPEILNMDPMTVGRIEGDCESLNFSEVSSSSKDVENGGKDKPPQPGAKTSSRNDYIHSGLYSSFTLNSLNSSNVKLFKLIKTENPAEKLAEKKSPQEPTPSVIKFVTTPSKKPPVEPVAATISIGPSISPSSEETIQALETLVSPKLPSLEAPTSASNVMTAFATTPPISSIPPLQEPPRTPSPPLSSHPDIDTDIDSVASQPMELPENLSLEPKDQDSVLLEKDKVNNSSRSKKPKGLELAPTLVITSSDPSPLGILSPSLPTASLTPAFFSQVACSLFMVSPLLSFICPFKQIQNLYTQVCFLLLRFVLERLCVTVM
The note with it: protein: recombinant; tags: N-terminal GST; dsDNA, one strand shown. In short, it runs like this:
as §1

The target of test [7] is T4, ETV2 (Homo sapiens, UniProt O00321 1-342).
T4 sequence: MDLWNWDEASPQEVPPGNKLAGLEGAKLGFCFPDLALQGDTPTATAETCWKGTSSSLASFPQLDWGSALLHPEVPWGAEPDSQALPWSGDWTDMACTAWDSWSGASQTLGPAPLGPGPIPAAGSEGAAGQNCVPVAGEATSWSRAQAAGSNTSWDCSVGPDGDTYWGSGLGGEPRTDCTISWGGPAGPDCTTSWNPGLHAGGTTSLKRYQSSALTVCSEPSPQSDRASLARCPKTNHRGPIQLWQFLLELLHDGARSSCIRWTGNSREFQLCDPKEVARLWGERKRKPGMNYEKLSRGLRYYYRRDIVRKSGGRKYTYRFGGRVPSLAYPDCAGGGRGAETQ
The note with it: protein: recombinant; tags: N-terminal GST; dsDNA, one strand shown. In short, it runs like this:
as §1

Test [8] has as its target T5, ELF3 (Homo sapiens, UniProt P78545 1-371).
T5 sequence: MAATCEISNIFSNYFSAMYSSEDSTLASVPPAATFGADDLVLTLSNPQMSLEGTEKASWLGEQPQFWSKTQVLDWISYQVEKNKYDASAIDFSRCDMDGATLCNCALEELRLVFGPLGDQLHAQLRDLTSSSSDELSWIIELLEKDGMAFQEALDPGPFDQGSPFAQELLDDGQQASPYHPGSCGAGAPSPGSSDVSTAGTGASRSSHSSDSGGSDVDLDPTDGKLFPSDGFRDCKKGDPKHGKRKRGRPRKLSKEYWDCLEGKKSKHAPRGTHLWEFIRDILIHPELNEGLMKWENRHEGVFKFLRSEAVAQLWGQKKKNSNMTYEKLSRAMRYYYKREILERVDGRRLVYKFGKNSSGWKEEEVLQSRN
The note with it: protein: recombinant; tags: N-terminal GST; dsDNA, one strand shown. In short, it runs like this: as §1

Test [9] has as its target CRX (Homo sapiens, UniProt O43186 1-299). The note with it: protein: recombinant; tags: N-terminal GST; dsDNA, one strand shown. Put shortly: as §1
Test [10] has as its target ETV1 (Homo sapiens, UniProt P50549 1-477). The conditions noted are these: protein: recombinant; tags: N-terminal GST; dsDNA, one strand shown. In short, it runs like this: as §1
Test [11] has as its target T6, ERF (Homo sapiens, UniProt P50548 1-548).
T6 sequence: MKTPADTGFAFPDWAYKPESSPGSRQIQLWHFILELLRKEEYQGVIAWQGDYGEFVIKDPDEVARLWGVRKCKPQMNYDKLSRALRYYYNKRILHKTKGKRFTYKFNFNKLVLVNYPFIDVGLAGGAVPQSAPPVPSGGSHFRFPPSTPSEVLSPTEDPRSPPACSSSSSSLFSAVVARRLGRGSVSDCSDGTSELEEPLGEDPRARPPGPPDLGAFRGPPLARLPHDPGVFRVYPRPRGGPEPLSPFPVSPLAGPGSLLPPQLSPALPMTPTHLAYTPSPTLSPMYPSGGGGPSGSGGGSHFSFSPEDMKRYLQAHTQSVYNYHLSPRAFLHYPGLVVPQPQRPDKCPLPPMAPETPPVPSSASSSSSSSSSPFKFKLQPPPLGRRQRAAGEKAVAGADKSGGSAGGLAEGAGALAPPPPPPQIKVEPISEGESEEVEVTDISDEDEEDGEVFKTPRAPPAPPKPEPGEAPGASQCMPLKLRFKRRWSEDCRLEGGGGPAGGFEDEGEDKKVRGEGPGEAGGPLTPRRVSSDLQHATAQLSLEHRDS
The note with it: protein: recombinant; tags: N-terminal GST; dsDNA, one strand shown. Put shortly: as §1

The target of test [12] is T7, ETV3L (Homo sapiens, UniProt Q6ZN32 1-361).
T7 sequence: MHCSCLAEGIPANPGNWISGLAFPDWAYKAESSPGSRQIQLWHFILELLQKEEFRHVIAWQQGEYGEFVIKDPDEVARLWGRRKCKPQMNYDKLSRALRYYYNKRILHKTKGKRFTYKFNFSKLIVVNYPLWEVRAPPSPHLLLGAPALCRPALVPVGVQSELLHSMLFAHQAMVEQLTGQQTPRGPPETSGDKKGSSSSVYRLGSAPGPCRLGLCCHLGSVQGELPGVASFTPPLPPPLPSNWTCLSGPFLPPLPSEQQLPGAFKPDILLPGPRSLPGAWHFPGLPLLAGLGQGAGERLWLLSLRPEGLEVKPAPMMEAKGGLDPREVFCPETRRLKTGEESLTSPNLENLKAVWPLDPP
The conditions noted are these: protein: recombinant; tags: N-terminal GST; dsDNA, one strand shown. In short, it runs like this:
as §1

The target in test [13] is T8, ETS2 (Homo sapiens, UniProt P15036 1-469).
T8 sequence: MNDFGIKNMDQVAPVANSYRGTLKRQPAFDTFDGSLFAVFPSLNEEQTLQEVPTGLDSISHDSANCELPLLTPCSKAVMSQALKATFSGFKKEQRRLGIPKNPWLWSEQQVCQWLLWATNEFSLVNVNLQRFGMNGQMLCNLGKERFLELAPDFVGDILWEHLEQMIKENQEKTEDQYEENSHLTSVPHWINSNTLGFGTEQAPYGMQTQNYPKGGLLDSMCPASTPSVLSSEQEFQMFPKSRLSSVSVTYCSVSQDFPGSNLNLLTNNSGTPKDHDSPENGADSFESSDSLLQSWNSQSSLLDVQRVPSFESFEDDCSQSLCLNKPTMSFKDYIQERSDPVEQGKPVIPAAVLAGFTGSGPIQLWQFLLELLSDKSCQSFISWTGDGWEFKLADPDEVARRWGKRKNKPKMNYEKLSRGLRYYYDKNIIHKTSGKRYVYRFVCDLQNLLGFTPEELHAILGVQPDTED
The conditions noted are these: protein: recombinant; tags: N-terminal GST; dsDNA, one strand shown. Put shortly:
as §1

Test [14] has as its target T9, SPDEF (Homo sapiens, UniProt O95238 1-335).
T9 sequence: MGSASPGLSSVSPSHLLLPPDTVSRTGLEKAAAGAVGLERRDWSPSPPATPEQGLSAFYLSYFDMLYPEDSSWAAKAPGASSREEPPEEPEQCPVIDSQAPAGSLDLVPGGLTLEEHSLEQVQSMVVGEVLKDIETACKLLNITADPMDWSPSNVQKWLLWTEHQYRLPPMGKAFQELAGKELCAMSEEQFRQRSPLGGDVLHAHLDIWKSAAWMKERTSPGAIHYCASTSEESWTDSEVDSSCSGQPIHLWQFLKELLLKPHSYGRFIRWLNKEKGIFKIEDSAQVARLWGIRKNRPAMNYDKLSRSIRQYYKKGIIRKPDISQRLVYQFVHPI
The note with it: protein: recombinant; tags: N-terminal GST; dsDNA, one strand shown. Put shortly: as §1

In test [15] the target is T10, ETV7 (Homo sapiens, UniProt Q9Y603 1-341).
T10 sequence: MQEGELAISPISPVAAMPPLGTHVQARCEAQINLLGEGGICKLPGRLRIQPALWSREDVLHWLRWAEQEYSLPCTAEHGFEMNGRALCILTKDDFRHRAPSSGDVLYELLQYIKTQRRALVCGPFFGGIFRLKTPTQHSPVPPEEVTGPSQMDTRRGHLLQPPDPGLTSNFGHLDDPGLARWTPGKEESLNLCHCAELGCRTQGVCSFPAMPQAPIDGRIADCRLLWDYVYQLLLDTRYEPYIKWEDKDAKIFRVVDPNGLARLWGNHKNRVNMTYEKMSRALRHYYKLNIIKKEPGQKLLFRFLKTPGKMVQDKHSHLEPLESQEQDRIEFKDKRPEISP
The note with it: protein: recombinant; tags: N-terminal GST; dsDNA, one strand shown. Put shortly: as §1

The target of test [16] is T11, ELF5 (Homo sapiens, UniProt Q9UKW6-2 1-255).
T11 sequence: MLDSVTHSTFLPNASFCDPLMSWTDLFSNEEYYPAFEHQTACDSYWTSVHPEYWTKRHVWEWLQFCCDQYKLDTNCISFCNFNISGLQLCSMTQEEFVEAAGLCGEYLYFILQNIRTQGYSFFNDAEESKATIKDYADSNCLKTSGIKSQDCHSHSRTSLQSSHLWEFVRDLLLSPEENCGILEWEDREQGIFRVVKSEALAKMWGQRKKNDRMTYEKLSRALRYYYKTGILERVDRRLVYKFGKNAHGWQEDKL
The note with it: protein: recombinant; tags: N-terminal GST; dsDNA, one strand shown. In short, it runs like this:
as §1

In test [17] the target is T12, ETV3 (Homo sapiens, UniProt P41162-2 1-143).
T12 sequence: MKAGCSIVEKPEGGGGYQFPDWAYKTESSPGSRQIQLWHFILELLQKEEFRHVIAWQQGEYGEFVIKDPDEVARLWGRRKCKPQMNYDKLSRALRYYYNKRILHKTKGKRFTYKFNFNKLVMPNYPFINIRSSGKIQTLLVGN
The note with it: protein: recombinant; tags: N-terminal GST; dsDNA, one strand shown. Put shortly:
as §1

The target of test [18] is ETV6 (Homo sapiens, UniProt P41212 1-452). The note with it: protein: recombinant; tags: N-terminal GST; dsDNA, one strand shown. Put shortly:
as §1

CRX, sequence (O43186 whole entry): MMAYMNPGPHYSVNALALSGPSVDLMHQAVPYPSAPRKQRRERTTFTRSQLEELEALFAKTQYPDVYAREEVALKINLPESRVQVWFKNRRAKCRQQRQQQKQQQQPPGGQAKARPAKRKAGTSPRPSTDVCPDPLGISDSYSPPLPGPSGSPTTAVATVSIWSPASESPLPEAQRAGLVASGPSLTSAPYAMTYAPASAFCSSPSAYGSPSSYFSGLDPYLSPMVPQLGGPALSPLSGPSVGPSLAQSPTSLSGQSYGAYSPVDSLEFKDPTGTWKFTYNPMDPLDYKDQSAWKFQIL
ETV1, sequence (P50549 whole entry): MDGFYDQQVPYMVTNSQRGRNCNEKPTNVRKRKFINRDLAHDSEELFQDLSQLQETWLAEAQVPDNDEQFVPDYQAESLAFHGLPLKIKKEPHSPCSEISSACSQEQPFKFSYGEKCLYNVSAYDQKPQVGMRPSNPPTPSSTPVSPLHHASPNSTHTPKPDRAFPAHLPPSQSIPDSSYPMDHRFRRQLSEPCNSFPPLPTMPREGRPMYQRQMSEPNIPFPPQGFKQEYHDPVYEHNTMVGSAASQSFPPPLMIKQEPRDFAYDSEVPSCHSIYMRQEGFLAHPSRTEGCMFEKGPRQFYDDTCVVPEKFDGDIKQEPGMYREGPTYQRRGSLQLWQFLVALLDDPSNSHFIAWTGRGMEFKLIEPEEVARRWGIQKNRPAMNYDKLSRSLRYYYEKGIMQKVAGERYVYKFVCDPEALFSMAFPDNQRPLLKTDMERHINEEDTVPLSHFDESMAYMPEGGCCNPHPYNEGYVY
ETV6, sequence (P41212 whole entry): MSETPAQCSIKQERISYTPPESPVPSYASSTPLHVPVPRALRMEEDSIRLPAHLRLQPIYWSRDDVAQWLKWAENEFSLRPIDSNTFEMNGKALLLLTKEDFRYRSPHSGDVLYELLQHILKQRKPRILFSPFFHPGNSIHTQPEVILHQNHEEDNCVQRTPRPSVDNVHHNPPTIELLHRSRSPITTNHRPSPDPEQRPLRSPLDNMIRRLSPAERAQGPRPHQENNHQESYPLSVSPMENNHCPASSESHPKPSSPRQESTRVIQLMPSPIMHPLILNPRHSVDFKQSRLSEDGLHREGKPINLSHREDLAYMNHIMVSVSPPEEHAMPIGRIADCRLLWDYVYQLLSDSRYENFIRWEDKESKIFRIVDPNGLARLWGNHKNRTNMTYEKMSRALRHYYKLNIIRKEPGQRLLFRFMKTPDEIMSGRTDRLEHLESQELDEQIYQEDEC
ETV5, sequence (P41161 whole entry): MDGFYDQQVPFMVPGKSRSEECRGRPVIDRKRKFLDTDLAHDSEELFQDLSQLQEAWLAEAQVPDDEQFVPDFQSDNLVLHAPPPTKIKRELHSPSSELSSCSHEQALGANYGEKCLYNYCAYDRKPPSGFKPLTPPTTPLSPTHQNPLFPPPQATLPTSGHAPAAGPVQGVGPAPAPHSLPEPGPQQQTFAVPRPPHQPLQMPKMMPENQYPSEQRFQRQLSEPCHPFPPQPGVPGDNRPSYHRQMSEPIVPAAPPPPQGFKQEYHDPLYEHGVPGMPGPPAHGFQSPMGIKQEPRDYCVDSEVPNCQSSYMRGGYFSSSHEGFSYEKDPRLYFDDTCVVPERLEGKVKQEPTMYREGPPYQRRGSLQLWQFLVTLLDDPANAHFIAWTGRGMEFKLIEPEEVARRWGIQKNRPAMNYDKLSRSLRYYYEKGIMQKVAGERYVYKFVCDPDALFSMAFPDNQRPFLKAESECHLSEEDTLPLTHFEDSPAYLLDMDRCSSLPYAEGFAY
HSF1, sequence (Q00613 whole entry): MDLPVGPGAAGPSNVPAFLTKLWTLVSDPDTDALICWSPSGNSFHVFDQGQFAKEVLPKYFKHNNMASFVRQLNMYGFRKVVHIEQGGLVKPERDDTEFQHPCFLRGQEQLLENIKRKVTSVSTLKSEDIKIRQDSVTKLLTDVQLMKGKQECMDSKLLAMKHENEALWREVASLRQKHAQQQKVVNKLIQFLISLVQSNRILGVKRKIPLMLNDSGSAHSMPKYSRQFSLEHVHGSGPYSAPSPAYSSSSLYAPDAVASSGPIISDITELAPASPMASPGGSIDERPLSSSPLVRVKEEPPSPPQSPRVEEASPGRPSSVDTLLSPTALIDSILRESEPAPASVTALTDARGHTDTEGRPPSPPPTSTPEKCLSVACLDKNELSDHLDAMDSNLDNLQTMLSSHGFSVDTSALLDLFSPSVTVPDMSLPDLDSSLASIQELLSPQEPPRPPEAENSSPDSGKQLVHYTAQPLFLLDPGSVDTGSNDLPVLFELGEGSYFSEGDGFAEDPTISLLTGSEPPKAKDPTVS

Turning to CCTAAG, the binding signal in test [1] is 1.14 fold enrichment (6-mer frequency, TF over GST control); in test [2], 1.2 fold enrichment (6-mer frequency, TF over GST control); in test [3], 1.35 fold enrichment (6-mer frequency, TF over GST control); in [4] it was 1.14 fold enrichment (6-mer frequency, TF over GST control); in test [5], 1.26 fold enrichment (6-mer frequency, TF over GST control); in [6], 1.27 fold enrichment (6-mer frequency, TF over GST control). Further, the binding signal was 1.08 fold enrichment (6-mer frequency, TF over GST control) in [7]; 1.09 fold enrichment (6-mer frequency, TF over GST control) in test [8]; 1.85 fold enrichment (6-mer frequency, TF over GST control) in test [9]; 1.09 fold enrichment (6-mer frequency, TF over GST control) in test [10]; 1.11 fold enrichment (6-mer frequency, TF over GST control) in test [11]; 1.12 fold enrichment (6-mer frequency, TF over GST control) in [12]. Also, the binding signal in test [13] is 1.09 fold enrichment (6-mer frequency, TF over GST control); in test [14], 1.08 fold enrichment (6-mer frequency, TF over GST control); in test [15] it was 1.09 fold enrichment (6-mer frequency, TF over GST control); in [16], 1.11 fold enrichment (6-mer frequency, TF over GST control); in test [17], 1.06 fold enrichment (6-mer frequency, TF over GST control); in test [18], 1.11 fold enrichment (6-mer frequency, TF over GST control).
